Results: PubChem BioAssay AID1159580 (chemical genetic matrix, 2015)
Hit rate of the full screen: of about 5,500 compounds, about 2,000 (36%) were called active. About 18% were inconclusive and are not listed. Cut-off read from the data, not from the text of the source: active = normalized growth mostly below about 0.91 (no sharp cut-off); inconclusive = no clear call, values can overlap the other calls; inactive = mostly above about 0.92. The list shows a part of the results.

Assay: chemical genetic growth profiling, strain panel (AID 1159580);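 note: tested at 20 µM; growth read once vehicle control cultures reached saturation at 30 °C; 1 = growth at the plate median or of vehicle wells; lower values mean less growth of the strain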
Conditions: S. cerevisiae deletion strains, growth OD

Measured: normalized growth

O=S(=O)(O)O
inactive: locus YAL021C, strain ccr4, hits give low values 0.973 | locus YAL026C, strain drs2, hits give low values 0.983 | locus YAL030W, strain snc1, hits give low values 0.985 | locus YBL061C, strain skt5, hits give low values 0.975 | locus YBR009C, strain hhf1, hits give low values 0.991 | locus YBR023C, strain chs3, hits give low values 0.98 | locus YBR171W, strain sec66, hits give low values 0.961 | locus YBR231C, strain swc5, hits give low values 0.976 | locus YBR279W, strain paf1, hits give low values 0.985 | locus YCL011C, strain gbp2, hits give low values 0.965 | locus YCL016C, strain dcc1, hits give low values 0.981 | locus YCL061C, strain MRC1, hits give low values 0.993 | locus YCL069W, strain vba3, hits give low values 0.969 | locus YCR088W, strain abp1, hits give low values 0.956 | locus YDL005C, strain med2, hits give low values 0.954 | locus YDL040C, strain nat1, hits give low values 0.988 | locus YDR001C, strain nth1, hits give low values 0.987 | locus YDR069C, strain doa4, hits give low values 0.964 | locus YDR137W, strain rgp1, hits give low values 1.01 | locus YDR159W, strain sac3, hits give low values 0.985 | locus YDR195W, strain ref2 1 | locus YDR297W, strain sur2, hits give low values 0.976 | locus YDR334W, strain swr1, hits give low values 0.976 | locus YDR335W, strain msn5, hits give low values 0.978 | locus YDR392W, strain spt3, hits give low values 0.914 | locus YEL003W, strain gim4, hits give low values 0.988 | locus YEL037C, strain rad23, hits give low values 0.969 | locus YEL061C, strain CIN8 (second series), hits give low values 0.971 | locus YER015W, strain faa2, hits give low values 0.975 | locus YER016W, strain bim1, hits give low values 0.983 | locus YER111C, strain swi4, hits give low values 0.967 | locus YER155C, strain BEM2 (second series), hits give low values 0.976 | locus YFR010W, strain ubp6, hits give low values 0.973 | locus YGL167C, strain pmr1, hits give low values 0.973 | locus YGL173C, strain kem1, hits give low values 0.962 | locus YGL227W, strain vid30, hits give low values 0.961 | locus YGL240W, strain doc1, hits give low values 0.982 | locus YGL253W, strain hxk2, hits give low values 0.969 | locus YHR013C, strain ard1, hits give low values 0.96 | locus YHR027C, strain rpn1, hits give low values 0.978 | locus YHR030C, strain SLT2, hits give low values 1.04 | locus YHR079C, strain IRE1, hits give low values 1.06 | locus YHR142W, strain chs7, hits give low values 0.961 | locus YJL092W, strain hpr5, hits give low values 0.95 | locus YJL095W, strain BCK1 (second series), hits give low values 0.981 | locus YJL095W, strain BCK1, hits give low values 1.06 | locus YJL115W, strain asf1, hits give low values 0.981 | locus YJL129C, strain trk1, hits give low values 0.961 | locus YJL154C, strain vps35, hits give low values 0.977 | locus YJL164C, strain tpk1, hits give low values 0.983 | locus YJL166W, strain qcr8, hits give low values 0.977 | locus YJL187C, strain SWE1, hits give low values 0.981 | locus YJR066W, strain TOR1, hits give low values 0.967 | locus YKL160W, strain elf1, hits give low values 0.987 | locus YKR026C, strain gcn3, hits give low values 0.975 | locus YKR091W, strain srl3, hits give low values 0.977 | locus YLL001W, strain dnm1, hits give low values 0.992 | locus YLL026W, hits give low values 0.966 | locus YLL041C, strain sdh2, hits give low values 0.988 | locus YLR027C, strain aat2, hits give low values 0.985 | locus YLR113W, strain HOG1, hits give low values 0.992 | locus YLR221C, strain rsa3, hits give low values 0.979 | locus YLR258W, strain gsy2, hits give low values 0.98 | locus YLR262C, strain YPT6 (second series), hits give low values 1 | locus YLR320W, strain mms22, hits give low values 0.969 | locus YLR342W, strain FKS1, hits give low values 0.955 | locus YLR357W, strain rsc2, hits give low values 0.951 | locus YLR370C, strain arc18, hits give low values 0.965 | locus YLR384C, strain iki3, hits give low values 0.977 | locus YML120C, strain ndi1, hits give low values 0.979 | locus YMR058W, strain fet3, hits give low values 0.985 | locus YMR125W, strain sto1, hits give low values 0.944 | locus YMR129W, hits give low values 0.99 | locus YMR205C, strain PFK2, hits give low values 0.976 | locus YMR231W, strain pep5, hits give low values 0.956 | locus YNL071W, strain lat1, hits give low values 0.959 | locus YNL183C, strain NPR1, hits give low values 0.986 | locus YNL209W, strain ssb2, hits give low values 0.975 | locus YNL248C, strain rpa49, hits give low values 0.978 | locus YNL322C, strain KRE1 (second series), hits give low values 0.966 | locus YNR049C, strain mso1, hits give low values 0.983 | locus YOR001W, strain rrp6, hits give low values 0.964 | locus YOR070C, strain gyp1, hits give low values 0.974 | locus YOR080W, strain dia2, hits give low values 0.968 | locus YOR083W, strain WHI5, hits give low values 0.986 | locus YOR106W, strain vam3, hits give low values 0.934 | locus YOR231W, strain MKK1, hits give low values 1.02 | locus YOR265W, strain rbl2, hits give low values 0.981 | locus YOR270C, strain vph1, hits give low values 1 | locus YOR290C, strain snf2, hits give low values 0.982 | locus YPL051W, strain arl3, hits give low values 0.981 | locus YPL078C, strain atp4, hits give low values 0.982 | locus YPL106C, strain sse1, hits give low values 0.946 | locus YPL240C, strain hsp82, hits give low values 0.957 | locus YPL256C, strain CLN2, hits give low values 1.06
